Source: PubChem
NALP1 yeast inh: inhibitors of NALP1 inflammasome in yeast; S. cerevisiae NALP1/ASC/caspase-1 growth, X-gal OD620, 72 h; inhibition, % at 10 µM; 280,000 tested, 0.61% active; AID 2071; in the data active means inhibition mostly above about 24%, no sharp cut-off; inactive means mostly below about 32%
tim23-1 inh: growth inhibitors of tim23-1 mutant yeast. S. cerevisiae tim23-1 growth, BacTiter-Glo luminescence, 24 h. inhibition, % at 20 µM. 330,000 tested, 1.3% active. AID 463212;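 active means growth inhibition of the mutant yeast at or above 50%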;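 further: temperature-sensitive mutant grown at 25 °C; plate controls were DMSO-treated mutant yeast for no effect and medium wells lacking yeast for full effect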
PfHsp90 yeast 2: reduces growth (ATP signal) of yeast expressing P. falciparum Hsp90; S. cerevisiae expressing PfHsp90, BacTiter-Glo ATP, 48 h; yeast lacking PDR1 and PDR3 efflux regulators; inhibition, % at 9.4 µM; 310,000 tested, 0.32% active; AID 504621;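 active means every replicate shows inhibition above about 80%, whatever the replicate mean, limit read from the data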;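 further: 0% = DMSO neutral controls and 100% = 20 µM radicicol positive controls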
NALP3 yeast inh: NALP3 inhibition in yeast. Yeast reconstituted NLRP3/ASC/caspase-1, beta-gal luminescence, 24 h. inhibition, % at 10 µM. 330,000 tested, 0.39% active. AID 2825;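 active means inhibition of 50% or more; inactive means inhibition below 50%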;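 further: plate controls were induced DMSO wells for no effect and uninduced yeast grown without galactose for full effect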
TIM10 inh: growth inhibitors of TIM10 yeast strain | S. cerevisiae TIM10 strain growth, BacTiter-Glo luminescence, 24 h | inhibition, % at 10 µM | 330,000 tested, 1.4% active;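 active means inhibition of 40% or more at the single tested concentration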;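 further: wild-type TIM10 isogenic control strain grown at permissive 25 °C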
tim10-1 inh: tim10-1 yeast growth inhibition | S. cerevisiae tim10-1 ts strain growth, BacTiter-Glo, 24 h | inhibition, % at 20 µM | 330,000 tested, 2.2% active;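 active means inhibition of at least 40%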;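 further: mutant grown at 25 °C; 0% = DMSO wells with yeast and 100% = wells holding no yeast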
NALP3 yeast conf: NALP3 inhibition confirmation in yeast; shares compounds with NALP3 yeast inh; inhibition, % at 10 µM; yeast expressing human NALP3, luminescence; 1,300 tested, 81% active; in the data active means inhibition above about 48%
Casp1 ASC ctr: caspase-1-ASC yeast counter-screen hit | shares compounds with NALP3 yeast inh | yeast expressing Caspase-1-ASC, luminescence counter screen | inhibition, % at 10 µM | 1,000 tested, 66% active | AID 488784
NALP3 retest: confirmation retest of NALP3 inhibitors in yeast. shares compounds with NALP3 yeast inh. inhibition, % at 10 µM. 1,000 tested, 53% active. yeast expressing human NALP3, luminescence read-out. AID 488794
tim10-1 confirm: tim10-1 yeast growth inhibition, confirmed. inhibition, % at 20 µM. S. cerevisiae tim10-1 ts strain growth, BacTiter-Glo, 24 h. 7,400 tested, 56% active. shares compounds with tim10-1 inh;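 active means inhibition of yeast growth at or above a set limit in either of two repeat tests at 20 µM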;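 further: tim10-1 mutant grown at permissive 25 °C to find synthetic lethal compounds; 0% = DMSO yeast wells and 100% = medium wells without yeast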
tim10 confirm: confirmation of TIM10 yeast growth inhibitors; shares compounds with TIM10 inh; S. cerevisiae tim10 strain growth, BacTiter-Glo luminescence, 24 h; inhibition, % at 10 µM; 4,600 tested, 63% active; AID 463215;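 active means inhibition of yeast growth at or above a set limit in either of two replicates at 10 µM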;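 further: this counterscreen used the strain with wild-type TIM10; 0% = yeast with DMSO and 100% = medium wells lacking yeast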
tim23-1 confirm: confirmation of tim23-1 mutant yeast growth inhibitors; shares compounds with tim23-1 inh; S. cerevisiae tim23-1 growth, BacTiter-Glo luminescence, 24 h; inhibition, % at 20 µM; 4,400 tested, 83% active; AID 463218;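 active means inhibition above about 39% in either of two replicate wells at 20 µM, limit read from the data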;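 further: temperature-sensitive tim23-1 mutant grown at 25 °C; 0% = DMSO wells with yeast and 100% = medium wells without yeast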
Starred values were filed as active, the others as inactive; · = no result given; + = active, no number. Compounds with a hit are over-represented: about 4.1% of the library has one in this group of screens. Unless noted, no stated cut-off is given here; in the data, active means inhibition above about 50%; inactive means the rest.

SMILES	NALP1 yeast inh	tim23-1 inh	PfHsp90 yeast 2	NALP3 yeast inh	TIM10 inh	tim10-1 inh	NALP3 yeast conf	Casp1 ASC ctr	NALP3 retest	tim10 confirm	tim23-1 confirm	others
COc1ccc(/C=C(\C#N)C(=O)OCC(=O)NCc2ccccc2OC)cc1	·	0.8	-14.3	18.3	-9.2	2.1	·	·	·	·	·
O=C(CN1CCC(NC(=O)Nc2ccc(F)cc2)CC1)Nc1ccccc1[N+](=O)[O-]	12.8	-2.6	-8.3	20.7	-3.8	-35.5	·	·	·	·	·
CN1/C(=C\C(=O)c2cccs2)Sc2ccccc21	-4.4	59.0*	33.7	62.3*	62.8*	38.4	20.7	·	·	60.3*	80.3*
Cc1ccc(C(C[N+](=O)[O-])c2c(N)n(C)c(=O)n(C)c2=O)cc1 (stereo not drawn)	+	53.7*	108.2*	70.2*	23.8	35.7	63.6*	78.2*	52.7*	·	63.7*
Cc1oc2c(c1C(=O)c1ccccc1)C(=O)C(=O)c1ccccc1-2	6.9	67.8*	·	16.2	50.9*	56.2*	·	·	·	53.3*	67.1*	tim10-1 confirm=49.5*
COc1ccc(-c2cc(=O)c3ccccc3s2)cc1	5.1	51.6*	11.3	65.8*	41.8*	28.7	66.2*	54.2*	66.2*	44.5*	54.0*
O=C(Oc1cc(=O)oc2c1c(=O)n1c3c(cccc23)CC1)c1ccc(F)cc1	2.2	70.8*	·	57.9*	47.0*	46.0*	73.8*	·	·	30.9	53.4*	tim10-1 confirm=4.1
CCOc1ccc(NC(=S)c2ccc3ccccc3n2)cc1	-0.6	6.1	0.3	30.5	16.0	23.2	·	·	·	·	·
CC(=Nc1cccc(O)c1)c1sc2ccccc2c1O	7.3	63.3*	9.8	52.3*	17.6	36.6	50.2*	19.4	22.9	·	62.5*
COCCCNC(=S)Nc1ccc(S(=O)(=O)Nc2cc(OC)nc(OC)n2)cc1	-4.2	-3.8	14.7	29.6	9.2	-2.2	·	·	·	·	·
Cn1c(=O)c2c(SCC(=O)NCCc3ccccc3)nc(C3CC3)nc2n(C)c1=O	·	12.0	·	3.0	3.1	4.7	·	·	·	·	·
COc1ccc(C(=O)CC(=O)Nc2ccc([N+](=O)[O-])cc2)cc1	-8.1	63.7*	-11.2	67.0*	35.1	13.0	74.8*	77.7*	82.5*	·	73.7*
CCOC(=O)C1=CCN(Cc2ccccc2)CC1	13.2	-2.6	2.4	2.8	-5.9	-21.9	·	·	·	·	·
CCCCOc1ccc(-c2csc(N)n2)cc1[N+](=O)[O-]	-16.0	53.2*	12.1	57.0*	42.7*	22.9	-13.1	·	·	-1.6	62.7*
CC(C)CCNC(=O)c1cccc(C(=O)NCCC(C)C)c1	5.0	8.5	4.1	13.7	0.1	17.8	·	·	·	·	·
COc1ccc(-c2cccc3c2NC(=O)C3=O)cc1OC	·	17.6	7.3	4.2	-5.3	24.5	·	·	·	·	·
O=C(Nc1ccccc1N1CCCC1)c1cccc(S(=O)(=O)N2CCOCC2)c1	·	26.9	4.6	7.9	12.2	24.4	·	·	·	·	·
CCOC(=O)N1CCc2c(sc(NC(=O)c3ccc(Cl)s3)c2C(N)=O)C1	28.6	66.3*	·	27.2	35.2	43.1*	·	·	·	·	67.8*	tim10-1 confirm=46.2*
O=C(CN1C(=O)NC(Cc2c[nH]c3ccccc23)C1=O)Nc1ccc(Br)cc1F (stereo not drawn)	·	-11.0	0.0	-1.2	0.3	-12.1	·	·	·	·	·
COc1ccc(-c2cc(=O)c3ccccc3[nH]2)cc1	15.2	13.3	-18.5	0.4	17.4	4.5	·	·	·	·	·
O=[N+]([O-])c1ccc(-c2ccc(C=Nc3cccc4ccccc34)o2)cc1	1.5	10.3	15.6	32.9	3.9	5.9	·	·	·	·	·
Cc1ccc(Nc2cc(C)nn2-c2nc(C)cc(=O)[nH]2)cc1	8.7	67.5*	104.8*	75.5*	76.4*	62.7*	81.3*	97.2*	93.4*	-16.6	51.8*	tim10-1 confirm=46.6*
Cc1cccc(N2CCN(S(=O)(=O)c3ccc4c(c3)CCCN4C(=O)C3CCC3)CC2)c1C	6.5	25.0	-7.1	5.0	8.5	30.5	·	·	·	·	·
N=c1sccn1CC(=O)Nc1ccc(Cl)cc1[N+](=O)[O-]	5.3	-6.2	-10.3	14.6	12.3	-8.7	·	·	·	·	·
Cc1ccc(S(=O)(=O)NC(=O)NC(C)c2ccc(F)cc2)cc1 (stereo not drawn)	-2.5	-8.5	21.7	-0.7	3.2	-0.4	·	·	·	·	·
SMILES	NALP1 yeast inh	tim23-1 inh	PfHsp90 yeast 2	NALP3 yeast inh	TIM10 inh	tim10-1 inh	NALP3 yeast conf	Casp1 ASC ctr	NALP3 retest	tim10 confirm	tim23-1 confirm	others
Cn1c(=O)c(C(=O)Nc2ccccn2)c(O)c2ccccc21	4.6	57.4*	·	50.7*	33.1	7.9	63.5*	40.1	48.8	·	58.5*
CCCCCCCCCCCCCCCC[n+]1cccc(C(=O)N(CC)CC)c1	70.7*	60.0*	106.9*	63.1*	24.6	96.1*	73.0*	72.4*	68.0*	·	78.7*	tim10-1 confirm=94.3*
O=C1NC(=Nc2ccccc2)S/C1=C\c1cccs1	·	65.0*	-1.8	56.1*	30.5	24.4	29.9	·	·	·	72.3*
CCc1ccc(CN2CCCC(C(=O)Nc3ccccc3-c3ccc(OC)cc3)C2)o1 (stereo not drawn)	-7.4	28.1	-3.1	19.9	15.1	16.4	·	·	·	·	·
Cc1ccc(-n2nnnc2SCC(=O)N2CCc3ccccc3C2)cc1	-5.7	54.3*	13.7	70.4*	40.7*	45.9*	75.5*	76.7*	73.7*	33.5*	41.1*	tim10-1 confirm=41.2*
CN=C1S/C(=C\c2ccc(O)c(Br)c2)C(=O)N1C	19.7	61.8*	28.0	68.0*	36.5	55.7*	84.2*	78.2*	71.8*	·	62.6*	tim10-1 confirm=49.7*
O=c1c2ccc(Cl)cc2nc(-c2cccc(C(F)(F)F)c2)n1O	1.8	56.1*	-104.5	52.2*	27.1	33.5	63.2*	44.2	52.2*	·	48.4*
NNC(=O)c1c(O)c2cccc3c2n(c1=O)CCC3	14.7	53.3*	-2.2	62.1*	23.8	28.4	76.2*	52.2*	52.0*	·	37.9
